Source: PubChem BioAssay (Tox21)
Results filed as inconclusive are left out. Unmarked numbers belong to inactive results. Active and inactive are the calls of the source. Calls come from the whole dose curve; as a rule, active = well fitted inhibition curve with a large enough effect in the repeat runs; inconclusive = weak or mixed curves; inactive = no such curve, though single readings can be large or run the other way.

What follows are molecules tested against Cytochrome P450 3A4 (Homo sapiens) (UniProt P08684) (assay: Cytochrome P450 Family 3 Subfamily A Member 4 (CYP3A4) small molecule antagonists: luciferase reporter qHTS assay (AID 1671201; note: nearly all actives have a fitted effect of over 50% in size)). Settings: P450-Glo CYP3A4 enzyme, luciferin luminescence, 1 h; series mostly up to 115 µM; activity change, negative = inhibition: at the top concentration.
How it was run: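 Proluciferin-to-luciferin conversion by CYP3A4, NADPH-regenerated, 1 h RT; luminescence read as RLU. Ketoconazole as control.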
% is set by controls: 0 for no effect and ±100 for the full control effect; potency is the fitted concentration of half-maximal effect.

Cytochrome P450 3A4 (Homo sapiens), sequence (P08684 whole entry, looked up): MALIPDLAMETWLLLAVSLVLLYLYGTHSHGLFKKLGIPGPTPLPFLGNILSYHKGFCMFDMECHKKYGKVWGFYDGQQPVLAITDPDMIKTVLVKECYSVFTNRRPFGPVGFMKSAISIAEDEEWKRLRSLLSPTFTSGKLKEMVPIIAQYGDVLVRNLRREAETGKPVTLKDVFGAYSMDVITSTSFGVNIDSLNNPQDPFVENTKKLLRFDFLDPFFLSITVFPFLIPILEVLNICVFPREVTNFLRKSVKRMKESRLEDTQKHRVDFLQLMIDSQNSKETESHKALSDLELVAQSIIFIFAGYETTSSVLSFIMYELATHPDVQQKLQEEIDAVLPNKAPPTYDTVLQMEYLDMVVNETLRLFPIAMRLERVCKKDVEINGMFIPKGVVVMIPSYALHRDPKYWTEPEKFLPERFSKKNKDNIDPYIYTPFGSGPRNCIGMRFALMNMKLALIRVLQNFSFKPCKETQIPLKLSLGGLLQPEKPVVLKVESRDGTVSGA

Compound	Potency	activity change, negative = inhibition
C=C/C(C)=C/C/C=C(\C)CCC=C(C)C	15.9 µM (active)	
CO[C@]1(NC(=O)CSC(F)F)C(=O)N2C(C(=O)O)=C(CSc3nnnn3CCO)CO[C@H]21		2.84% [at 52.9 µM]
CCCCCCNC(=O)n1cc(F)c(=O)[nH]c1=O		-19.6% [at 52.9 µM]
CN(C)CCN1C(=O)c2ccccc2N(C)c2ccccc21		-5.5% [at 52.9 µM]
CC/C=C1/OC(=O)c2ccccc21		11.3%
CCCCCCCCN		0.391%
CC(C)(O)c1ccc(CNC(=O)c2cccnc2Oc2ccc3nonc3c2)cc1	25.2 µM (active)	
Oc1cccc(O)c1O		-24.9%
CN1C(=O)c2ccccc2C1=O		31.8%
Clc1cc(Cl)nc(Cl)n1		-0.959%
O=C(O)CCCCCCCCCCCBr		34.8%
O=C1c2ccccc2C(=O)c2c(O)c(O)cc(O)c21		-19.8%
O=c1cc(-c2ccccc2)oc2cc(O)cc(O)c12	17.8 µM (active)	
CCOc1cccc(-n2cc(C(=O)N3CCN(c4cc(C(=O)O)c5ccccc5c4)CC3)nc2-c2ccc(C)cc2)c1		-3.1%
COc1ccccc1Oc1c(NS(=O)(=O)c2ccc(C(C)(C)C)cc2)nc(-c2ncccn2)nc1OCCO		-12.4% [at 52.9 µM]
CCC(=O)C1CC(C(C)C)CC=C1C (stereo unspecified)	39.9 µM (active)	
